These results are taken from PubChem BioAssay.

Assay [1] is described as follows: A549 cell viability effects, profiling panel, calcein-AM fluorescence, 48 h, basal (AID 1162). Particulars: higher = more signal.
Assay [2] is described as follows: adipocyte viability effects, profiling panel, cell-based, 3T3-L1 adipocytes, calcein-AM fluorescence, 48 h, basal (AID 1163). Particulars: 3T3-L1 adipocytes viability, higher = more signal.
Assay [3] can be described thus: HepG2 cell viability effects, profiling panel, calcein-AM fluorescence, 48 h, basal (AID 1164). Particulars: higher = more signal.
The nature of assay [4]: MM1S cell viability effects, profiling panel, calcein-AM fluorescence, 48 h, basal (AID 1165).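 Also: viability of MM1S multiple myeloma cells under basal unstimulated conditions.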 Particulars: higher = more signal.
Assay [5] in a line: basal RPMI8226 viability, no added stimulus, profiling panel, cell-based, calcein-AM fluorescence, 48 h, PK04 Diversity Set (AID 1166).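 Also: cells grown under basal conditions without added stimulus.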 Particulars: RPMI8226 myeloma viability, higher = more signal.
A short description of assay [6]: basal HepG2 mitochondrial membrane potential changes, profiling panel, cell-based, JC-1 fluorescence, 24 h, 100 nL compound (AID 1167). Particulars: higher = more signal.
The nature of assay [7]: basal 3T3-L1 adipocyte mitochondrial potential changes, profiling panel, cell-based, JC-1 fluorescence, 3T3-L1 adipocytes, 24 h, 100 nL compound (AID 1168). Particulars: JC-1 mitochondrial fluorescence, higher = more signal, called active from +8 up or from −8 down.
Assay [8] in a line: basal RPMI8226 mitochondrial membrane potential changes, profiling panel, cell-based, JC-1 fluorescence, 24 h, 100 nL compound (AID 1169). Particulars: RPMI8226 myeloma, JC-1 mitochondrial potential fluorescence, higher = more signal.
A short description of assay [9]: basal MM1S mitochondrial membrane potential changes, profiling panel, cell-based, JC-1 fluorescence, 24 h, 100 nL compound (AID 1170). Particulars: higher = more signal.
Assay [10] can be described thus: A549 lung cancer cell viability effects, profiling panel, resazurin fluorescence, 24 h, PK04 Diversity Set (AID 1171). Particulars: higher = more signal, called active from +8 up or from −8 down. Background: Resazurin is reduced to fluorescent resorufin, in cell work by metabolically active cells.

Molecules are shown by their SMILES. Calls of active or inactive are those of the source.
Also: test concentration not given here.

As to `C=CCOC(=O)[C@H]1[C@@H]2C(=O)O[C@@H](c3ccccc3)[C@@H](c3ccccc3)N2[C@@H](c2ccc(OCCOC(=O)[C@H]3C[C@H]4C(=O)N[C@@H](Cc5ccccc5)C(=O)N4[C@H]3c3ccc(O)cc3)cc2)[C@]12C(=O)Nc1ccccc12`, the z-score in assay [1] is -0.794; in assay [2], 0.689; in [3], 0.642; in assay [4] it was 0.0505; in assay [5] it was -0.216; in assay [6] it was -1.47. Besides, the z-score is 0.0241 (inactive) in [7], -0.287 in [8], -0.718 in assay [9] and 1.7 (inactive) in assay [10].
For `COC(=O)[C@]1(CO)N=C(c2ccc(OCCCO)cc2)O[C@@H]1c1ccccc1N=[N+]=[N-]`, the z-score in assay [1] was -0.0196; in [2], 0.909; in assay [3], 0.45; in [4], 0.512; in assay [5] it was -0.172; in assay [6], -0.177. The z-score in [7] is -0.464 (inactive); in assay [8], 0.392; in [9], -0.471; in assay [10], -0.276 (inactive).
`Cc1ccc(S[C@]2(C(=O)O)CC(=O)N(Cc3ccccc3)[C@@H]2c2ccc(CO)cc2I)cc1`: the z-score in [1] was 0.282; in [2], 0.181; in assay [3], 0.0583; in assay [4], -2.82; in [5], -2.03; in assay [6] it was -0.862. Besides, the z-score is -0.486 (inactive) in assay [7], -0.551 in assay [8], -0.967 in assay [9] and 0.682 (inactive) in assay [10].
Turning to `CN1C(=O)C2C(C1=O)C1C=C(CCCO)C2C(c2ccc(CN3CCCC3)cc2)N1C` (stereo not given), the z-score is -0.259 in [1]; 0.617 in assay [2]; -0.94 in assay [3]; 0.312 in assay [4]; -1.55 in assay [5]; 0.48 in assay [6]. Moreover, the z-score in [7] was -0.319 (inactive); in [8], -0.667; in assay [9], 0.287; in assay [10] it was -1.1 (inactive).
As for `O=C1C[C@@H](O)[C@@H](O)[C@@H]2[C@@H]3C(=O)N(c4ccc(F)cc4F)C(=O)[C@@H]3CC[C@@H]12`, the z-score in assay [1] was -0.294; in [2], -0.0367; in assay [3], 0.644; in assay [4], -0.701; in assay [5], -0.709; in assay [6], -0.56. The z-score in [7] was -0.597 (inactive); in assay [8], -0.28; in [9] it was 0.959; in assay [10], 0.824 (inactive).
As to `C=C(/C(=C/C[C@H](OC(=O)c1ccncc1)c1ccc(OCCO)cc1)c1cnc2ccccc2c1)C(C)C`, the z-score was 1.31 in [1]; -0.122 in assay [2]; 0.0253 in assay [3]; -2.75 in assay [4]; -0.294 in [5]; 0.92 in [6]. Moreover, the z-score in [7] was -0.69 (inactive); in [8], -0.815; in [9] it was -0.0967; in assay [10], 0.58 (inactive).
As for `CC(C)c1ccc(NN2C(C(O)c3ccc4c(c3)OCO4)C=CC3C(=O)N(c4ccccc4)C(=O)C32)cc1` (stereo not given), the z-score in [1] is -0.842; in [2], -0.293; in assay [3], 0.367; in assay [4], -0.911; in [5], -0.369; in [6], -1.53. Also, the z-score is -0.462 (inactive) in [7], 0.337 in assay [8], 0.186 in assay [9] and -0.616 (inactive) in [10].
Consider `COc1ccc(O[C@@H]2[C@H](O)CO[C@H]2C=CC#Cc2ccccc2)cc1`, for which the z-score was -0.128 in [1]; 0.392 in [2]; 0.0395 in assay [3]; -2.54 in [4]; -0.0849 in assay [5]; -0.445 in assay [6]. In addition, the z-score in assay [7] is -0.403 (inactive); in assay [8], 0.617; in assay [9] it was 0.113; in assay [10] it was 0.357 (inactive).
Turning to `O=C1C[C@@H](O)[C@@H](O)[C@@H]2[C@@H]3C(=O)N(C4CCCCC4)C(=O)[C@@H]3CC[C@H]12`, the z-score is 0.18 in assay [1]; 0.0589 in assay [2]; 0.0702 in assay [3]; -0.148 in assay [4]; -0.189 in assay [5]; -0.401 in assay [6]. For the same compound, the z-score is -0.364 (inactive) in [7], 0.0892 in assay [8], -0.354 in assay [9] and 0.386 (inactive) in [10].
As for `C=CCN1C(=O)[C@]2(O[C@H](CCn3cc(CCO)nn3)[C@@H]([Si](C)(C)c3ccc(OC)cc3)[C@@H]2C)c2cc(N3CCOC3=O)ccc21`, the z-score in assay [1] was 0.0694; in assay [2], 0.654; in assay [3] it was -0.316; in assay [4], -2.64; in [5], -1.37; in assay [6] it was 0.464. Further, the z-score is -0.0813 (inactive) in assay [7], -0.585 in assay [8], -0.539 in assay [9] and 0.333 (inactive) in assay [10].
Consider `C=C(/C(=C/C[C@@H](OC(=O)c1ccncc1)c1ccc(OCCO)cc1)c1cnc2ccccc2c1)C(C)C`, for which the z-score was 0.476 in assay [1]; 0.443 in assay [2]; -0.477 in assay [3]; -1.78 in [4]; 0.448 in assay [5]; 2.2 in assay [6]. Moreover, the z-score in assay [7] is -0.883 (inactive); in [8], -0.736; in [9], -0.48; in [10], -0.464 (inactive).
Take `COC(=O)C1=C(C)N(Cc2ccccc2)[C@]23O[C@](C(=O)OC)(C(=O)N2[C@@H]1c1ccccc1)[C@H]1CCOC(=O)[C@H]13`: the z-score was 0.589 in assay [1]; 0.109 in assay [2]; -0.21 in assay [3]; 0.0449 in assay [4]; -0.808 in [5]; 0.74 in assay [6]. The z-score in [7] was 0.642 (inactive); in assay [8], -0.139; in assay [9], -0.0135; in assay [10], 0.516 (inactive).
On to `CCc1cc2c(nc1CC)CCN(CCC(C)=NOC(C)CN1CCCc3nc(C)c(C)cc31)C2` (stereo not given), for which the z-score in assay [1] is 0.566; in [2], -0.326; in assay [3] it was 0.595; in [4], -2.4; in assay [5] it was -0.305; in assay [6], 1.31. Further, the z-score in assay [7] is -0.415 (inactive); in assay [8], -0.668; in assay [9], -0.342; in assay [10], 0.103 (inactive).
As for `CCOC(=O)NN=C1C[C@@H](O)[C@@H](O)[C@@H]2[C@@H]3C(=O)N(C(C)(C)C)C(=O)[C@@H]3CC[C@@H]12`, the z-score in assay [1] was -0.571; in [2], -0.0947; in assay [3] it was -0.394; in [4], 0.0284; in [5] it was -0.0464; in [6], -0.79. The z-score in [7] is -0.911 (inactive); in assay [8] it was 0.329; in assay [9] it was 0.243; in assay [10], -0.452 (inactive).
Turning to `COC(=O)CC=C[C@H](C)[C@@H](OCc1ccccc1Br)C(C)C`, the z-score is 0.921 in assay [1]; 0.0901 in [2]; 1.34 in assay [3]; 0.426 in assay [4]; 0.736 in [5]; 0.744 in [6]. For the same compound, the z-score was 0.319 (inactive) in [7], 0.00667 in assay [8], -0.822 in assay [9] and -0.307 (inactive) in assay [10].
